Screening results as filed in PubChem BioAssay.
CYP2C19 activ = human CYP2C19 activators, primary screen, biochemical, luminescence; recombinant CYP2C19, luciferin-H EGE luminescence; active compounds read high; 0 = fully inhibited enzyme, 1 = untreated enzyme; activation factor at 5 µM; 96,000 tested, under 10 active; AID 1025, 2008;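 active = activation factor of at least 2 at 5 µM in the primary screen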;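 note: 0 = wells with 2.5 mM tranylcypromine and 1 = vehicle-only wells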
MRP reversal = reversal of MRP1-mediated doxorubicin resistance, primary screen, H69AR cells, doxorubicin co-treatment. H69AR cells + 2 uM doxorubicin, CellTiter-Glo, 72 h. differential viability (reversal), % at 10 µM. 0.04% of 85,000 active;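 active = viability drop by adding the cancer drug above about 55%, with treated viability meeting a 40% cutoff, limit read from the data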;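 note: viability without doxorubicin minus viability with 2 µM doxorubicin for each compound; larger differential means the compound sensitizes cells more to doxorubicin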
CYP2C9 inhib = blockers of cytochrome P450 2C9 activity – biochemical, luminescence, ADME assay, primary screen | P11712 | CYP2C9 Supersomes, luciferin-H conversion | inhibition, % at 5 µM | 20% of 96,000 active;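 active = blocking of liver enzyme CYP2C9 beyond about 50% at 5 µM, limit read from the data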
Target sequence (P11712 whole entry, looked up): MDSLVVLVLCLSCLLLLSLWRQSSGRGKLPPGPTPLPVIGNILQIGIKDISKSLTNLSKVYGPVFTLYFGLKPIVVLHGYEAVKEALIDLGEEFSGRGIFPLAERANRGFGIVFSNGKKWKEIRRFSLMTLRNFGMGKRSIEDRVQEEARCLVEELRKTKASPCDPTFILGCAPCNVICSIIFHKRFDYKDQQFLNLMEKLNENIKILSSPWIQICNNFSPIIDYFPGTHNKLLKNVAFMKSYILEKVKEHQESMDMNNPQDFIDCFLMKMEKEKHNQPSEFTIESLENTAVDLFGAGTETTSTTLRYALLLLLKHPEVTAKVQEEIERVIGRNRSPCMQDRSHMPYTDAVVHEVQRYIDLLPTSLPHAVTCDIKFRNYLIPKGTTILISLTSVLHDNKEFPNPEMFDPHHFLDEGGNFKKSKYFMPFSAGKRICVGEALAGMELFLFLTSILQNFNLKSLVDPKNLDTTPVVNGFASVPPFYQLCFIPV
MRP1 act = H69AR viability gain despite doxorubicin, primary screen, MRP-1 activator project, H69AR cells, CellTiter-Glo; viability rescue; 0.61% of 140,000 active; viability increase, % at 10 µM; AID 799, 2007;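 active = viability gain under doxorubicin at or above a set limit, the compound median plus 3 SD, cut at about 4.7% in these data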;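 note: MRP-1 overexpressing cells given doxorubicin 25 µM after compound pretreatment; 18-22 h compound pretreatment then 72 h with doxorubicin before readout; 0% = doxorubicin-only wells and 100% = vehicle-treated cells without doxorubicin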
CYP2C9 act = human CYP2C9 activators, primary screen, biochemical, luminescence | activation factor at 5 µM | recombinant CYP2C9, luciferin-H conversion; active compounds read high; factor 1 = untreated enzyme, 0 = blocked | AID 1024, 2008 | Cytochrome P450 2C9 (Homo sapiens), P11712 | 1.4% of 96,000 active;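 active = activation factor of 2 or more for CYP2C9 at a 5 µM dose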;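 note: 0 = sulfaphenazole-blocked wells and 1 = vehicle-only wells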
CYP2C19 inh = blockers of cytochrome P450 2C19 activity – biochemical, luminescence, ADME assay, primary screen; 21% of 96,000 active; P33261; inhibition, % at 5 µM; CYP2C19 Supersomes, luciferin-H EGE luminescence, 30 min;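 active = CYP2C19 inhibition above a set limit at 5 µM in the primary screen, cut at about 50% in these data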;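 note: plate controls were negative control wells for no effect and 2.5 mM tranylcypromine positive control for full effect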
Starred values were filed as active, the others as inactive. Most compounds without a hit are left out; they make up all but 21% or so of the library.

Screening COc1ccc(NC(=S)NNC(=O)OC(C)(C)C)cc1OC returned CYP2C19 activ 0.9, MRP reversal 0, CYP2C9 inhib -1, MRP1 act 2, CYP2C9 act 1 and CYP2C19 inh 12.
For CCOC(=O)c1nnn(CC(=O)Nc2ccccc2OC)c1C(=O)OCC the results were CYP2C19 activ 0.5, MRP reversal -5, CYP2C9 inhib 44, MRP1 act -1, CYP2C9 act 0.6 and CYP2C19 inh 55*.
Screening CC(OC(=O)CCCCCN=C1NS(=O)(=O)c2ccccc21)C(=O)Nc1cc(Cl)cc(Cl)c1 (configuration not stated) returned MRP1 act -2.
For COCCCNC(=O)Cn1nnc(-c2ccccc2NC(=O)c2ccccc2F)n1 the results were CYP2C19 activ 0.4, MRP reversal 17, CYP2C9 inhib 88*, CYP2C9 act 0.1 and CYP2C19 inh 57*.
`CSc1nsc(NC(=O)Cc2ccccc2)n1` gave CYP2C19 activ 0.3, MRP reversal 1, CYP2C9 inhib 30, MRP1 act 2, CYP2C9 act 0.7 and CYP2C19 inh 65*.
For Cc1ccc(OCC(=O)Nc2cccc(O)c2)cc1C the results were CYP2C19 activ 0.8, MRP reversal 5, CYP2C9 inhib -43, MRP1 act 0, CYP2C9 act 1.4 and CYP2C19 inh 17.
For O=C(COC(=O)Cc1ccccc1F)Nc1cc(S(=O)(=O)N2CCOCC2)ccc1N1CCCC1 the results were MRP1 act -1.
O=C(O)CCCCCN1C(=O)CSC1=S was read as CYP2C19 activ 0.9, MRP reversal -3, CYP2C9 inhib 17, MRP1 act -1, CYP2C9 act 0.8 and CYP2C19 inh 6.
Screening CCOC(=O)c1ccccc1Oc1c(F)c(F)nc(NCCO)c1F returned CYP2C19 activ 0.4, MRP reversal 2, CYP2C9 inhib 51*, MRP1 act -3, CYP2C9 act 0.5 and CYP2C19 inh 62*.
`COc1ccc(S(=O)(=O)N2CCc3ccccc32)cc1C(=O)OCc1nnc(-c2ccccc2)o1` gave CYP2C19 activ 0.1, MRP reversal 12, CYP2C9 inhib 99*, MRP1 act -4, CYP2C9 act 0 and CYP2C19 inh 88*.
For N#Cc1c(Nc2ccccc2)c(C=NCCN2CCOCC2)c[nH]c1=O the results were CYP2C19 activ 0.3, MRP reversal -6, CYP2C9 inhib 14, MRP1 act 0, CYP2C9 act 0.9 and CYP2C19 inh 73*.
COc1ccc(CNC(=O)c2c(F)c(F)c(F)c(F)c2F)cc1 was read as MRP1 act -2.
CCn1nc(C(=O)OCC(=O)Nc2nc(-c3ccc(OC)cc3)cs2)c2ccccc2c1=O was read as MRP1 act -4.
`COc1ccnc(Oc2ccc(F)cc2)c1C(=O)N/C=N/OCc1ccc(F)cc1Cl` gave CYP2C19 activ 1, CYP2C9 inhib 18, MRP1 act -2, CYP2C9 act 0.8 and CYP2C19 inh 0.
Screening COc1ccc(OCC(=O)Nc2nc3ccccc3[nH]2)cc1 returned CYP2C19 activ 1, MRP reversal -14, CYP2C9 inhib -7, MRP1 act 0, CYP2C9 act 1.1 and CYP2C19 inh -5.
O=C1CC(c2ccco2)CC(O)=C1C=Nc1cc(Cl)ccc1O (configuration not stated) was read as CYP2C19 activ 0.6, MRP reversal -3, CYP2C9 inhib 73*, MRP1 act -2, CYP2C9 act 0.3 and CYP2C19 inh 38.
Screening Fc1cccc(Nc2ncnc3sc4c(c23)CCC4)c1 returned MRP1 act -1.
Screening COc1ccc(C(=O)/C=C/c2cn(CC(O)CN3CCOCC3)c3ccccc23)cc1 (configuration not stated) returned MRP1 act -6.
Screening COC(=O)Nc1ccc(S(=O)(=O)Nc2ccc(O)cc2)cc1 returned MRP reversal 60* and MRP1 act -3.
For COC(=O)c1c(NC(=O)Cn2cnc([N+](=O)[O-])n2)sc2c1CCC(C)C2 (configuration not stated) the results were MRP1 act -2.
C=CCOc1c(CNc2ccc(C(=O)O)cc2)cccc1OCC was read as CYP2C19 activ 1, CYP2C9 inhib -10, MRP1 act 6.7*, CYP2C9 act 1.1 and CYP2C19 inh 0.
Cc1csc(Sc2nc3c(c(=O)[nH]c(=O)n3C)n2CCCc2ccccc2)n1 was read as CYP2C19 activ 1, CYP2C9 inhib 8, MRP1 act -1, CYP2C9 act 0.9 and CYP2C19 inh -3.
O=C(CCn1c(=O)sc2ccccc21)Nc1nc2ccccc2s1 was read as CYP2C19 activ 0.8, MRP reversal 0, CYP2C9 inhib 80*, MRP1 act 0, CYP2C9 act 0.2 and CYP2C19 inh 18.
`O=C1c2ccccc2C(=O)c2cc(S(=O)(=O)Nc3ccccc3)ccc21` gave MRP1 act -1.
`CCOc1ccc(-c2ncncc2-c2ccc(OC)cc2)c(O)c1` gave CYP2C19 activ 0.7, MRP reversal 7, CYP2C9 inhib 54*, MRP1 act -1, CYP2C9 act 0.5 and CYP2C19 inh 33.
`O=C1C2C(C(=O)N1/N=C/c1ccco1)C1C=CC2C12CC2` (configuration not stated) gave CYP2C19 activ 0, CYP2C9 inhib 7, MRP1 act 0, CYP2C9 act 0.9 and CYP2C19 inh 99*.
Screening COc1ccc(NC(=O)CN(C)S(=O)(=O)c2ccc3c(c2)CCC(=O)N3)c(OC)c1 returned CYP2C19 activ 0.5, MRP reversal -1, CYP2C9 inhib -70, MRP1 act -2, CYP2C9 act 1.7 and CYP2C19 inh 55*.
For COc1ccc(OCc2nn3c(-c4ccco4)nnc3s2)cc1 the results were CYP2C19 activ 0.4, MRP reversal -2, CYP2C9 inhib 59*, MRP1 act 2, CYP2C9 act 0.4 and CYP2C19 inh 57*.
